D1 agonist = agonists of human D1 dopamine receptor; hit rate 1% among 360,000; activation, % at 2 µM; HEK293 T-REx D1 cells, calcium flux, agonist mode
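Inducible HEK293 T-REx D1 cells, force-coupled to calcium signalling, were plated at 4000 cells/well with tetracycline and held overnight at 30 C. After no-wash calcium dye loading, compound-evoked calcium rise over 180 s flagged agonists.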
TRHR enhancer = allosterically enhances the human TRH receptor; TRHR cells, fluo-8 calcium fluorescence, EC20 TRH enhancement; enhancement, % at 2 µM; hit rate 0.66% among 360,000; in the data active means enhancement above about 30%
Target sequence (P34981 whole entry, looked up): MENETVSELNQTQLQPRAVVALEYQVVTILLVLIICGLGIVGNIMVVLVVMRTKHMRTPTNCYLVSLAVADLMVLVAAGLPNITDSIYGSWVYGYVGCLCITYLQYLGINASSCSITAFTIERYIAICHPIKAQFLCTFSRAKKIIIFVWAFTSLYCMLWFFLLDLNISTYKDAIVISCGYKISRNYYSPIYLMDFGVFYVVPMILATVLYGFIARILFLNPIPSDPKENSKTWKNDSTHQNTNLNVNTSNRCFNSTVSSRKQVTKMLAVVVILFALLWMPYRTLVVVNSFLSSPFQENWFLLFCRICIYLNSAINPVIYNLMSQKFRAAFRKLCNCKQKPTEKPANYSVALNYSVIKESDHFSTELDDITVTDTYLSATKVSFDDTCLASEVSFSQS
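Enhancer read-out: after compound pinning and an initial kinetic agonist-mode read, an EC20 of TRH (10 nM final) was injected and fluo-8 calcium signal (Ex 480/Em 530) followed at 1 s/cycle for 100 cycles in TRHR-expressing cells.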
TRHR ag = TRH receptor (human) agonism; hit rate 0.18% among 360,000; AID 493084; activation, % at 2 µM; TRHR cells, calcium flux fluo-8, FDSS agonist mode
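Steps: seed TRHR cells overnight; add fluo-8 no-wash Ca dye, RT 30 min–1.5 h; record 10 s baseline; pin-transfer compounds; monitor fluorescence 1 cycle/s for the agonist window. Calcium increases flag candidate agonists.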
D1 PAM = human D1 dopamine receptor positive modulation. HEK293 TREx D1 cells, calcium flux, dopamine EC20 potentiation. potentiation, % at 10 µM. hit rate 0.036% among 360,000. AID 504651. P21728; in the data active means potentiation above about 30%
D1 antag = human D1 dopamine receptor antagonism. P21728. HEK293 TREx D1 cells, calcium flux, dopamine EC80; stronger effect = lower value. activity change, negative = inhibition, % at 10 µM. hit rate 3.2% among 360,000. AID 504652; in the data active means activity change below about -30%
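Allosteric or orthosteric antagonism assessed as attenuation of the calcium response to EC80 dopamine, added 180 s after compound, in induced HEK293 Trex D1 cells loaded with no-wash calcium dye.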
Hits are given with their value; ! = not confirmed by another sample. An excerpt weighted towards active compounds, which were near 4.7% of everything screened. Unless noted, no stated cut-off is given here; in the data, active means activation above about 30%; inactive means the rest.

Results for COc1ccc(C[C@H]2c3cc(O)c(OC)cc3CC[N+]2(C)[O-])cc1O (some centres undefined) ?
D1 agonist: inactive; TRHR enhancer: inactive; TRHR ag: inactive; D1 PAM: inactive; D1 antag: -82.9

Results for COc1cc2nc(SCC(=O)Nc3cccc(C)c3)n3nc(-c4ccccc4)nc3c2cc1OC ?
D1 agonist: inactive; TRHR enhancer: inactive; TRHR ag: inactive; D1 PAM: inactive; D1 antag: inactive

Results for COc1ccc(NC(=O)COc2ccc(-c3nn(C)c(=O)c4ccccc34)cc2)cc1 ?
D1 agonist: inactive; TRHR enhancer: inactive; TRHR ag: inactive; D1 PAM: inactive; D1 antag: -40!

How did COc1ccc(OCC(O)CNC(=O)Nc2ccc(C(C)(C)C)cc2)cc1 (centres undefined) do in these assays?
D1 agonist: inactive; TRHR enhancer: inactive; TRHR ag: inactive; D1 PAM: inactive; D1 antag: inactive

What do the screens show for `O=C(Nc1ccccc1)Nc1ccccc1-n1ccnc1`?
D1 agonist: inactive; TRHR enhancer: inactive; TRHR ag: inactive; D1 PAM: inactive; D1 antag: inactive

How did O=C(Oc1cc(=O)oc2ccccc12)c1ccccc1 do in these assays?
D1 agonist: inactive; TRHR enhancer: inactive; TRHR ag: inactive; D1 PAM: inactive; D1 antag: inactive

How did COc1cc(OC)c(OC)cc1/C=C/c1nc2cc3ccccc3cc2c(=O)n1-c1ccccc1Br do in these assays?
D1 agonist: 78; TRHR enhancer: inactive; TRHR ag: inactive; D1 PAM: inactive; D1 antag: inactive

Results for COc1cccc(C2=CC(c3cc(OC)ccc3OC)n3nnnc3N2)c1 (centres undefined) ?
D1 agonist: inactive; TRHR enhancer: inactive; TRHR ag: inactive; D1 PAM: inactive; D1 antag: -42

What do the screens show for `COc1ccc(CCC(=O)NNC(=O)c2ccccn2)cc1OC`?
D1 agonist: inactive; TRHR enhancer: inactive; TRHR ag: inactive; D1 PAM: inactive; D1 antag: inactive

How did O=C(O)c1ccc(S(=O)(=O)N[C@H](Cc2ccc([N+](=O)[O-])cc2)C(=O)O)cc1 do in these assays?
D1 agonist: inactive; TRHR enhancer: inactive; TRHR ag: inactive; D1 PAM: inactive; D1 antag: inactive

Results for CC(C)(C)C(=O)Cn1ncc(Cl)c(Cl)c1=O ?
D1 agonist: inactive; TRHR enhancer: 32; TRHR ag: inactive; D1 PAM: inactive; D1 antag: inactive

How did Cc1cc(C)c(NC(=O)CSc2nc(=O)[nH]c3c2CCCC3)c(C)c1 do in these assays?
D1 agonist: inactive; TRHR enhancer: inactive; TRHR ag: inactive; D1 PAM: inactive

How did Cn1c(SCc2ccccc2)nc2c1c(=O)[nH]c(=O)n2C do in these assays?
D1 agonist: inactive; TRHR enhancer: inactive; TRHR ag: inactive; D1 PAM: inactive; D1 antag: -35

Results for COc1cccc(C(=O)NC(C)CCc2ccccc2)c1 (centres undefined) ?
D1 agonist: inactive; TRHR enhancer: 33.1; TRHR ag: inactive; D1 PAM: inactive; D1 antag: inactive

How did COc1ccc2cc(CN(CC3CCCO3)C(=O)Nc3ccccc3OC)c(=O)[nH]c2c1 (centres undefined) do in these assays?
D1 agonist: inactive; TRHR enhancer: inactive; TRHR ag: inactive; D1 PAM: inactive; D1 antag: inactive

What do the screens show for `Cc1sc2nc(SCC(=O)N3CCCCC3)[nH]c(=O)c2c1C`?
D1 agonist: inactive; TRHR enhancer: inactive; TRHR ag: inactive; D1 PAM: inactive; D1 antag: inactive

Results for Cc1c(C)c(C)c(S(=O)(=O)Nc2ccc3[nH]c(=O)[nH]c3c2)c(C)c1C ?
D1 agonist: inactive; TRHR enhancer: inactive; TRHR ag: inactive; D1 PAM: inactive; D1 antag: inactive

What do the screens show for `O=C(CN1CCN(C(=O)CCC(=O)N2CCC(c3ccccc3)=N2)CC1)Nc1ccc(F)cc1`?
D1 agonist: inactive; TRHR enhancer: inactive; TRHR ag: inactive; D1 PAM: inactive; D1 antag: -41

How did COC(=O)CSC1=C(C#N)C(c2cccc(OC)c2)CC(=O)N1 (centres undefined) do in these assays?
D1 agonist: inactive; TRHR enhancer: inactive; TRHR ag: inactive; D1 antag: -42

Results for COc1ccc(CCNC(=O)C2CCN(c3ccc(N4CCOCC4)nn3)CC2)c(OC)c1 ?
D1 agonist: inactive; TRHR enhancer: inactive; TRHR ag: inactive; D1 PAM: inactive; D1 antag: -32.8

Results for COCCNC(=O)c1cc2sccc2n1C ?
D1 agonist: inactive; TRHR enhancer: inactive; TRHR ag: inactive; D1 PAM: inactive; D1 antag: inactive

Results for COc1cc(OC)cc(C(=O)Nc2cc(-c3nc4cc(Cl)ccc4o3)ccc2Cl)c1 ?
D1 agonist: inactive; TRHR enhancer: inactive; TRHR ag: inactive; D1 PAM: inactive; D1 antag: inactive

What do the screens show for `O=C(CCn1cnc2onc(-c3ccc(F)cc3)c2c1=O)N1CCN(c2ccccc2)CC1`?
D1 agonist: inactive; TRHR enhancer: inactive; TRHR ag: inactive; D1 PAM: inactive; D1 antag: inactive

How did COc1ccc(CC(=O)OCC(=O)N2CCCc3ccccc32)cc1 do in these assays?
D1 agonist: inactive; TRHR enhancer: inactive; TRHR ag: inactive; D1 PAM: inactive; D1 antag: -41

How did COc1ccc2[nH]cc(C(=O)CN3CCN(C/C=C/c4ccccc4)CC3)c2c1 do in these assays?
D1 agonist: 86; TRHR enhancer: inactive; TRHR ag: inactive; D1 PAM: inactive; D1 antag: inactive

What do the screens show for `O=C(Cn1ncc(Cl)c(Cl)c1=O)NC1CCCCC1`?
D1 agonist: inactive; TRHR enhancer: inactive; TRHR ag: inactive; D1 PAM: inactive; D1 antag: -37

How did CCCCN(C)CC(O)Cn1cc(/C=C/C(=O)c2cccs2)c2ccccc21 (centres undefined) do in these assays?
D1 agonist: 67.2; TRHR enhancer: inactive; TRHR ag: inactive; D1 PAM: inactive; D1 antag: inactive

What do the screens show for `CCc1nnc(NS(=O)(=O)c2ccc(NC(=S)NC(=O)c3ccc(OC)c(OC)c3)cc2)s1`?
D1 agonist: inactive; TRHR enhancer: inactive; TRHR ag: inactive; D1 PAM: inactive; D1 antag: inactive

What do the screens show for `COc1ccc2c(c1)nc(SCC(=O)c1cccs1)n2C`?
D1 agonist: inactive; TRHR enhancer: inactive; TRHR ag: inactive; D1 PAM: inactive; D1 antag: -35.8

What do the screens show for `N#Cc1ccc(C[C@H](C(=O)O)N2C(=O)c3ccc(C(=O)O)cc3C2=O)cc1`?
D1 agonist: inactive; TRHR enhancer: inactive; TRHR ag: inactive; D1 PAM: inactive; D1 antag: inactive

What do the screens show for `CN1CCN(C(=O)c2c(NC(=O)c3ccco3)sc3c2CCC(C(C)(C)C)C3)CC1` (centres undefined)?
D1 agonist: 34; TRHR enhancer: inactive; TRHR ag: inactive; D1 PAM: inactive; D1 antag: inactive
